Source: PubChem (National Center for Advancing Translational Sciences (NCATS))
Only some compounds are listed: those with a hit (about 10% of all), similar ones and a draw of the others.
BAZ2B inh = inhibitors of human BAZ2B bromodomain; Q9UIF8; AlphaScreen BAZ2B-H3K14Ac peptide displacement; Potency, µM (series often up to 114 µM), hits mostly inhibitors; 360,000 compounds, 4.4% hits; AID 504333; note: nearly all actives have a fitted effect of over 60% in size
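AlphaScreen displacement of biotin-H3(5-23)K14Ac peptide (50 nM final) from BAZ2B (50 nM final) in PBS pH 7.4, 0.01% Tween-20; complex preformed 30 min RT, then compounds (top 110 uM) 30 min RT, beads 20 min dark.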
CtBP-E1A inh = CtBP/E1A binding inhibition; AlphaScreen GST-E1A/His-CtBP binding, 1536-well; active compounds read low; activity change, % (concentration not given with the values); 340,000 compounds, 0.49% hits; in the data active = activity change below about -65%; inconclusive = mostly about -30% to -63%
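GST-E1A and His-tagged CtBP (125 nM each as 5X stock) were preincubated with pin-transferred compound for 2 h at 37 °C in the dark, then glutathione donor and nickel acceptor beads were added for 1 h before AlphaScreen reading.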
JMJD2A Tudor inh = blocks the human JMJD2A Tudor domain. AlphaScreen JMJD2A-Tudor / H3K4me3 peptide binding. Potency, µM (series often up to 114 µM), hits mostly inhibitors. 390,000 compounds, 4.4% hits. AID 504339; note: nearly all actives have a fitted effect of over 50% in size
Six1-Eya2 blk = inhibitors of human Six1/Eya2 interaction; Q15475+O00167; AlphaScreen GST-Six1/His-Eya2 binding, biochemical; active compounds read low; activity change, % (no concentration beside the values); 360,000 compounds, 0.56% hits; AID 651725; in the data active = activity change below about -65%; inconclusive = mostly about -30% to -63%
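Compounds are tested against tagged Six1 and Eya2 proteins bridged by glutathione donor and nickel acceptor beads; after a one-hour incubation at 37 °C without light, AlphaScreen emission is recorded.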
G9a inh = blocks human histone lysine methyltransferase G9a. AID 504332. G9a H3K9 monomethylation, AlphaScreen, 2 h. Q96KQ7. 350,000 compounds, 8.8% hits. Potency, µM (series often up to 102 µM), most hits filed as inhibitors; note: nearly all actives have a fitted effect of over 75% in size
Target sequence (Q96KQ7 913-1193 limits assumed): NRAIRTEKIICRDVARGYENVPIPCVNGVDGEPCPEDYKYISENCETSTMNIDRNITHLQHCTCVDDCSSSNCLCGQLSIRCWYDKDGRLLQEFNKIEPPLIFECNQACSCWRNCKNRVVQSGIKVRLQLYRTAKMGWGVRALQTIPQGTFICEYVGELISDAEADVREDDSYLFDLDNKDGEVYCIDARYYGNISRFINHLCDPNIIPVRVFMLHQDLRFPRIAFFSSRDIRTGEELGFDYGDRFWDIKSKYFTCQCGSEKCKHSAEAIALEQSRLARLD
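Quantitative HTS format: methyltransferase activity on a biotin-tagged H3K9 peptide is measured by AlphaScreen, using a rabbit anti-monomethyl-H3K9 antibody with streptavidin donor and anti-IgG acceptor beads. Final levels are 20 nM enzyme, 500 nM peptide, 20 uM SAM; 2 h RT.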
HP1b chromo inh = HP1-beta chromodomain-methylated histone interaction inhibition. AlphaScreen HP1-beta / biotin-H3K9me3 peptide binding. 390,000 compounds, 0.56% hits. P83916. Potency, µM (titrated, usually from 114 µM), most hits filed as inhibitors. AID 540317; note: nearly all actives have a fitted effect of over 70% in size
Target sequence (P83916 whole entry, looked up): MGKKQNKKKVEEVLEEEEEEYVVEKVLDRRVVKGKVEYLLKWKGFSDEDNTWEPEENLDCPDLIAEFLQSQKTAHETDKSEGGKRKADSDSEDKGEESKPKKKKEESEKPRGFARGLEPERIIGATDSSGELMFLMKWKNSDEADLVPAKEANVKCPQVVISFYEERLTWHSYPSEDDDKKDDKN
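HP1-beta protein (50 nM final) preincubated 30 min at room temperature with biotinylated H3(1-18)K9me3 peptide (50 nM) in PBS pH 7.4, 0.01% Tween-20, then compound added for 30 min. AlphaScreen streptavidin donor/nickel chelate acceptor beads (10 ug/mL final), 30 min dark, luminescence read.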
Hits are given with their value; n = inactive; u = inconclusive; x = no result given; ! = not active in a repeat; [ ] = dose if it differs, or a comment. Unless noted, calls come from the whole dose curve; as a rule, active = well fitted inhibition curve with a large enough effect; inconclusive = small, poorly fitted or top-dose-only effect; inactive = no such curve, though single readings can be large or run the other way.

SMILES	BAZ2B inh	CtBP-E1A inh	JMJD2A Tudor inh	Six1-Eya2 blk	G9a inh	HP1b chromo inh
CN(C)[C@@H]1C(=O)C(C(N)=O)=C(O)[C@@]2(O)C(=O)C3=C(O)c4c(O)cccc4[C@@](C)(O)[C@H]3[C@H](O)[C@@H]12	2.8µM	-67!	1.4µM!	u	11µM	4µM!
CC1(C)C(O)CC(O)[C@]2(C)C1CC(O)[C@]1(C)C2CC[C@@]2(C)C(c3ccoc3)CC3OC312 (stereo partly drawn)	x	x	x	x	n[2.33 µM]	x
CCC(c1nnnn1-c1ccc(OC)cc1)N1CCC(n2c(=O)[nH]c3ccccc32)CC1 (stereo not drawn)	x	n	x	n	x	x
CCN(CC)C(=O)c1c(C)[nH]c(=S)c(C#N)c1-c1ccco1	n	n	7.9µM	n	3.2µM	n
Cc1ccc(-n2nc(C)c3c2NC(=O)CSC3c2ccc(O)cc2)cc1Cl (stereo not drawn)	n	x	n	x	n	u
O=C1NC(=O)C2(Cc3ccccc3N3CCCC32)C(=O)N1c1ccc(Cl)cc1 (stereo not drawn)	n	n	u	n	20µM	n
ClC1=CCC2CN(CCN3CCCCC3)CC2C1 (stereo not drawn)	n	n	n	n	79µM	n
COc1ccc(OC)c(NC(=O)C2C(C(=O)O)C3(Cl)C(Cl)=C(Cl)C2(Cl)C3(Cl)Cl)c1 (stereo not drawn)	n	n	n	n	45µM	n
COC(=O)N1CCN(C(=O)Cc2ccc(Cl)c(Cl)c2)C(CN2CCCC2)C1 (stereo not drawn)	n	x	x	x	35µM!	x
CN1C(=O)NC(=O)C2(Cc3ccccc3N3CCOCC32)C1=O (stereo not drawn)	n	n	n	n	n	n
O=C1NC(=S)N(c2ccc(Br)cc2)C(=O)/C1=C/N1CCN(C(=O)c2ccco2)CC1	n	x	n	n	45µM	n
C[C@H]1CC[C@@H]2[C@@H](C)[C@H]3C(CC4C5CC=C6CC(O[C@@H]7O[C@H](CO)C(O[C@@H]8O[C@@H](C)[C@H](O)[C@@H](O)[C@H]8O)[C@H](O)[C@H]7O[C@@H]7O[C@@H](C)[C@H](O)[C@@H](O)[C@H]7O)CC[C@]6(C)C5CC[C@@]43C)N2C1 (stereo partly drawn)	x	x	n	x	x	n
NCC(=O)c1ccccc1	x	n	n	n	x	n
CCOc1cccc(N2C(=O)/C(=C/c3ccco3)C(=O)NC2=S)c1	32µM	x	22µM	n	14µM	20µM
Cc1ccc(-c2nnc(Nc3ccc(OC(F)(F)Cl)cc3)c3ccccc23)cc1S(=O)(=O)NC(C)(C)CO	n	x	n	x	u	n
O=C1NC(=S)N(c2ccccc2)C(=O)/C1=C/c1ccco1	20µM	n	3.2µM	u	n[0.501 µM]	2.8µM
O=C(C/C=N\OCc1c(Cl)cccc1Cl)Oc1ccc(Cl)cc1Cl	n	n	n	n	u	n
O=C(CN1CCOCC1)c1cccc2ccccc12	50µM	n	7.9µM	n	3.2µM	n
COCCCOc1ccnc(CS(=O)c2nc3ccccc3[nH]2)c1C (stereo not drawn)	u	n	35µM	n	13µM	22µM
OC(CN1CCOCC1)c1csc2ccccc12 (stereo not drawn)	x	n	n	n	x	n
Cc1ccc(N)cc1C	x	n	n	n	x	n
CC(=O)[C@@H]1CC[C@@H]2[C@@H]3CCC4=CC(=O)CC[C@@]4(C)[C@H]3CC[C@]21C	x	x	x	x	n[21.5 µM]	x
Cc1ccc(Cn2cccc(C(=O)Nc3nnc(C)s3)c2=O)cc1	n	x	n	x	u	n
CC(C)c1cccc(O)c(=O)c1	56µM	n	n	n	11µM!	n
COc1cc2c(cc1O)[C@H]1Cc3ccc(OC)c(O)c3CN1CC2	x	x	x	x	n[21.5 µM]	x
SMILES	BAZ2B inh	CtBP-E1A inh	JMJD2A Tudor inh	Six1-Eya2 blk	G9a inh	HP1b chromo inh
O=C(CN1CCOCC1)c1ccc(Br)cc1	n	n	79µM	n	u	n
COc1ccc(N2C(=O)CC(N3CCC(n4c(=O)[nH]c5ccccc54)CC3)C2=O)cc1 (stereo not drawn)	n	n	n	n	40µM	n
Cc1c(C(=O)c2cccc3ccccc23)c2cccc3c2n1[C@H](CN1CCOCC1)CO3	x	n	56µM	n	11µM!	n
C1CCc2nnnn2CC1	x	x	x	x	n	x
S=c1nc(-c2ccccc2)n(-c2ccccc2)[nH]1	n	n	3.5µM	n	2.8µM	n
CN(C)[C@@H]1C(=O)C(C(N)=O)=C(O)[C@@]2(O)C(=O)C3=C(O)c4c(O)ccc(Cl)c4[C@@](C)(O)[C@H]3C[C@@H]12	18µM	n	56µM	n	u	n
O=C(C[n+]1ccccc1)c1ccc(Cl)cc1	n	x	u	n	2µM	n
NCCc1c[nH]c2ccc(OCc3ccccc3)cc12	u	n	n	n	50µM	n
Cc1cc(N(C)C)ccc1N=Nc1ccc(N)cc1	x	-74	20µM	-77	x	45µM
C=C1Nc2ccccc2C(=O)N1c1ccccc1C	x	x	x	x	n[12.7 µM]	x
Oc1ccc2c3c1O[C@H]1c4c(c5ccccc5n4Cc4ccccc4)C[C@@]4(O)C(C2)N(CC2CC2)CC[C@]314	x	x	x	x	n	x
CN(C)C1C(=O)C(C(N)=O)C(=O)C2(O)C(=O)C3C(=O)c4c(O)cccc4C(C)(O)C3C(O)C12 (stereo not drawn)	x	x	x	x	3.5µM	x
COc1cccc(CN2CCN(Cc3cccc(F)c3)CC2)c1	35µM	x	7.9µM	n	x	u
CN1C(=O)N(C)C(=O)C2(Cc3ccccc3N3CCCC32)C1=O (stereo not drawn)	n	n	n	n	n[12.7 µM]	n
NCC(O)c1cccc(O)c1 (stereo not drawn)	x	x	x	x	n[12.7 µM]	x
O=C(Oc1ccc(Cl)c2cccnc12)N1CCCCCC1	n	n	n	n	n	n
Cc1ccc(N2C(=O)NC(=O)C3(Cc4ccccc4N4CCCC43)C2=O)cc1 (stereo not drawn)	n	n	n	n	8.9µM	n
COc1cccc(CC(=O)N2CCN(Cc3cccc(Cl)c3)CC2)c1	n	n	n	n	n	n
CC[C@@H]1/C=C/C=C/C[C@H](C)[C@@H](O)[C@](C)(O)C(=O)[C@H](C)[C@@H](O)[C@H](C)C(=O)[C@H](C)[C@@H](O)[C@H](C)/C=C/C(=O)O[C@H]2[C@@H](C)[C@@H](CC1)O[C@@]1(CC[C@@H](C)[C@@H](C[C@H](C)O)O1)[C@@H]2C	x	x	x	x	n	x
O=C(Nc1ccccc1)N1CC[C@@]2(CCCNC2)C1	x	x	x	x	n[12.7 µM]	x
O=C(CCN1CCN(CCO)CC1)N1c2ccccc2Sc2ccc(C(F)(F)F)cc21	n	n	56µM	n	u	n
CCN(CC)P(=O)(Nc1ccc([N+](=O)[O-])cc1)c1c(C)nn(CCC#N)c1NC(=O)c1ccc(Cl)cc1Cl (stereo not drawn)	u	n	n	n	n	n
